In the library only some 3.9% were active in any assay of this set; here they are far more common.
3CLpro inhibitor: SARS-CoV 3CLpro protease inhibitors, primary screen, biochemical, quenched FRET; inhibition, % at 6 µM; 0.14% of 290,000 active; Replicase polyprotein 1ab (Severe acute respiratory syndrome coronavirus), P0C6X7; AID 1706, 2009; recombinant SARS-CoV 3CLpro, quenched FRET peptide cleavage; in the data active means inhibition above about 12%
Autofluor counter: counter-screen for toxin protease inhibitors: compound fluorescence; compound autofluorescence counterscreen, microsphere flow cytometry; hits give high values; fluorescence intensity (concentration not given with the values); 3.1% of 360,000 active; AID 624483; in the data active means fluorescence intensity above about 16000; inconclusive means no clear call, values can overlap the other calls
BoNT-A LC inh2: BoNT/A light chain protease inhibitors, primary screen, biochemical, flow cytometry, MLPCN library | inhibition, % at 10 µM | multiplex microsphere protease substrate cleavage | Botulinum neurotoxin type A light chain protease (Clostridium botulinum A str. ATCC 3502) | 0.17% of 360,000 active; further: plate controls were buffer without enzyme for full effect and enzyme alone for no effect
DUSP3 inh: VHR1 phosphatase inhibitors, primary screen, biochemical, absorbance, uHTS; Dual specificity protein phosphatase 3 (Homo sapiens), P51452; recombinant VHR phosphatase, pNPP absorbance; inhibition, % at 13.3 µM; 0.52% of 290,000 active; AID 1654, 2009; in the data active means inhibition above about 50%
BoNT F protease: BoNT/F light chain protease inhibitors, primary screen, biochemical, flow cytometry, MLPCN library; Botulinum neurotoxin type F light chain protease (Clostridium botulinum); Multiplex microsphere protease cleavage assay; inhibition, % at 10 µM; 0.22% of 360,000 active; in the data active means inhibition above about 35%, passing the limit was not always enough; inconclusive means no clear call, values can overlap the other calls; further: plate controls were buffer without enzyme for full effect and enzyme alone for no effect
Anthrax LF inh2: Bacillus anthracis LF protease inhibitors, primary screen, biochemical, multiplex microsphere, MLPCN library; multiplex microsphere protease cleavage assay; inhibition, % at 10 µM; 0.12% of 360,000 active; further: plate controls were buffer without enzyme for full effect and enzyme alone for no effect
* = called active by the depositor; ? = inconclusive; . = not tested or not shown. Unless noted, no stated cut-off is given here; in the data, active means inhibition above about 30%; inconclusive means no clear call, values can overlap the other calls; inactive means below that.

SMILES	3CLpro inhibitor	Autofluor counter	BoNT-A LC inh2	DUSP3 inh	BoNT F protease	Anthrax LF inh2
COc1ccc(NC(=O)C2C3C=CC(C3)C2C(=O)NCc2ccco2)cc1 (stereo not given)	0	16864*	-1	14	-1	0
CCOc1ccc(C(=O)NC(=S)Nc2ccc(N3CCC(C)CC3)cc2)cc1[N+](=O)[O-]	-2	14746	-7	-8	39*	-11
COc1ccc(CCN(C)Cc2c(O)ccc3ccccc23)cc1OC	2	3326	-1	58*	26	-3
O=c1cc(CO)occ1OCc1cccc(F)c1	1	19821*	?	25	0	-1
Cc1nn(Cc2cccc(C(=O)O)c2)c(C)c1[N+](=O)[O-]	-3	4372	0	2	-2	-3
CCN(CC)S(=O)(=O)c1ccc(C(=O)NCc2nnc(SCC(=O)OC)n2C)cc1	-1	18096*	14	23	15	1
CC(=O)SCCC(=O)Nc1ccccc1	-4	17839*	?	0	17	3
Cc1ccc2nc3c(cc2c1)c(NC(=O)c1ccco1)nn3CC(C)C	4	3936	?	8	?	18
COc1ccc(OCC(O)CNC(=O)c2ccc(OC)cc2)cc1 (stereo not given)	-2	2605	0	28	-1	-2
Cc1ccc(CNC(=O)c2ccc(C)s2)cc1	.	6397	0	.	-9	-9
COc1ccc(CCN(Cc2cc3cccc(C)c3[nH]c2=O)C(=O)NC2CCCCC2)cc1OC	1	23128*	0	-23	-1	1
CCN(CC)CCn1c2c(c(SCC(=O)NCc3ccccc3)nc1=O)CCC2	.	?	-2	.	-5	3
COc1cc2c(C(=O)N3CCN(c4cccc(Cl)c4)CC3)cn(CC(C)C)c(=O)c2cc1OC	1	4262	3	6	38*	7
O=C(Nc1sc2c(c1C(=O)NCc1cccnc1)CCCC2)c1ccco1	-2	22004*	0	10	0	0
Cc1ccc(C(=O)N/C(=C\c2ccc([N+](=O)[O-])cc2)C(=O)NCCc2ccccc2)cc1	-1	25796*	-5	8	-6	-3
COc1ccc(NC(=O)CN(C)S(=O)(=O)c2ccccc2)cc1	4	20336*	0	35	0	-4
Cc1cc(C)c(OCCNCc2ccccc2)c(C)c1	-1	4377	-3	18	0	2
COc1ccc(CCNC(=O)c2ccc(=O)[nH]n2)cc1OC	2	5644	0	6	3	5
COC(=O)c1ccc(CSCc2ccc(C#N)cc2)cc1	3	.	.	40	.	.
Cc1ccc(-c2nc3ccc(Br)cn3c2Cc2cccc(Cl)c2)cc1	.	6819	2	.	-4	-1
O=C(Nc1ccccc1C(F)(F)F)c1cccnc1	0	3951	-1	1	-2	-4
Cc1ccc(CNC(=O)c2ccc(OCC(C)C)cc2)n1C	-1	3582	2	14	-7	8
COc1ccccc1N(CC(=O)N1CCCCCC1)S(=O)(=O)c1ccc(C)cc1	-3	5456	1	50*	4	1
COc1ccc(CCNC(=O)CSCc2ccc(C)cc2)cc1OC	2	2741	0	.	-3	0
CC(=O)Nc1ccc(C=NNC(=O)CCCC(=O)NN=Cc2ccc(NC(C)=O)cc2)cc1	.	4388	0	.	0	1
SMILES	3CLpro inhibitor	Autofluor counter	BoNT-A LC inh2	DUSP3 inh	BoNT F protease	Anthrax LF inh2
Cc1cc(C)cc(OCCCn2ccnc2)c1	6	4227	-3	4	6	2
CN1CCN(c2nc(-c3ccco3)cc(C(F)(F)F)n2)CC1	2	17518*	-4	6	-4	-2
O=C(NCCNC(=O)Oc1cccc2ccccc12)Oc1cccc2ccccc12	.	3789	1	.	-3	-1
CCN(CCCn1c(SCC#N)nc2ccccc2c1=O)c1ccccc1	-3	19328*	2	15	0	-16
COc1ccc(CNC(=O)COC(=O)c2cnccn2)cc1	1	5588	1	15	2	-6
Cc1cc(NC(=O)CSc2ncccc2C(=O)O)no1	-2	4544	-2	3	-2	-6
COc1cc(OC)c(C2C(C(=O)Nc3ccccc3)=C(C)Nc3ncnn32)cc1OC (stereo not given)	1	16373*	0	11	1	0
Cc1ccccc1Cn1nnc2c1C(=O)c1ccccc1C2=O	-3	?	0	.	-5	1
CN1C=CC2=C(C#N)C(N)C(C#N)(C#N)[C@H](c3ccccc3)[C@H]2C1 (stereo not given in full)	0	16327*	0	4	0	0
COc1ccc(CCNc2c(C)c(C)nc3ncnn23)cc1	-1	11042	1	54*	-4	-1
O=C(Nc1cccc(Cn2cccn2)c1)c1cc2c(s1)CCCC2	3	16682*	-3	-2	-3	-8
Cc1cccc2c3nc4ccccc4nc3n(C)c12	-10	4110	45*	23	4	7
Cc1nn(CC(=O)NCCCN2CCCC2=O)c(C)c1[N+](=O)[O-]	.	2765	0	.	-2	-8
COc1cc(OC)cc(-c2c(Sc3ccccc3)c3cc(-c4ccc(SC)cc4)ccc3n2C)c1	.	5955	0	.	9	1
O=C(OCc1ccccc1Cl)c1cccnc1Cl	4	21281*	-3	-6	-2	-3
CCOC(=O)C1CCN(Cc2c(F)cccc2Cl)CC1	-3	25112*	-5	7	-6	0
CC[C@]1(C(=O)OC)[C@H]2C(=O)N(Cc3ccccc3)C(=O)[C@H]2[C@H]2CN=C(SC)N21	.	3949	-1	.	-8	-6
O=C(c1cc2ccccn2n1)N1CCN(c2cccc(C(F)(F)F)c2)CC1	1	20114*	0	12	0	0
O=C(c1ccc2nc(Cc3ccccc3F)oc2c1)N1CC[C@H](O)C1	2	5200	0	28	3	0
Cc1cc(C(=O)Nc2ccccc2C(F)(F)F)no1	-2	24116*	?	22	0	-1
CCCN(CC(=O)Nc1ccccc1C)C(=O)/C=C/c1ccc(OC)c(OC)c1	.	3730	0	.	-2	-2
CC1(C)CC(=O)C2=C(C1)Oc1ncn(Cc3ccco3)c(=N)c1C2c1ccccc1 (stereo not given)	0	3254	0	40	-4	-2
COc1ccc(CC(=O)NNC(=O)CCC(=O)Nc2cc(C)ccc2C)cc1	6	4875	0	17	3	2
CN(C)c1ccc(C(=O)Nc2cc(C(F)(F)F)ccc2-n2cncn2)cc1	2	4135	0	12	?	-6
COc1ccc(Br)cc1S(=O)(=O)N1CCCc2ccccc21	-6	3706	?	61	?	8

Compound activity deposited in PubChem by several laboratories.
